The full list was thinned out, with hits kept by preference.
TDP1 block: TDP1 (human) enzyme inhibition. Q9NUW8. recombinant TDP1, AlphaScreen DNA substrate cleavage. Potency, µM (titrated, usually from 130 µM), inactives show at the top dose activity change, negative = inhibition, actives largely listed as inhibitors. 350,000 compounds, 0.28% hits; note: nearly all actives have a fitted effect of over 40% in size
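Here, a 5' biotin and 3' phosphotyrosine-FITC DNA oligonucleotide reports Tdp1 activity: intact substrate bridges AlphaScreen beads, while cleavage leaves a 3' phosphate and drops signal. All incubations at room temperature.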
GCN5L2 inh: blocks human GCN5L2 histone acetyltransferase | GCN5L2 HAT assay, ThioGlo1 CoA-SH fluorescence | AID 504327 | Q92830 | 390,000 compounds, 0.21% hits | Potency, µM (top dose mostly 58.9 µM), without a hit: at the top dose activity change, negative = inhibition, hits mostly inhibitors
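qHTS, 1536-well. 20nM enzyme, pH 7.5 HEPES/EDTA/Tween-20 buffer; 15 min compound preinc., RT. Start: 75uM H3(1-25), 70uM AcCoA, 50uM ThioGlo1. Read Ex340/Em540 at t=0 (autofluorescence flag) and t=20 min.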
KDM4E inh: inhibitors of human JMJD2E histone demethylase | JMJD2E catalytic domain, FDH-coupled NADH fluorescence (FDH is formaldehyde dehydrogenase) | 230,000 compounds, 1.6% hits | AID 2147 | Potency, µM (highest dose often 57.1 µM), for the others: at the top dose activity change, negative = inhibition, most hits filed as inhibitors; active = well fitted inhibition curve with a large enough effect, not every such curve was filed as active; inconclusive = small, poorly fitted or top-dose-only effect, or another doubt; inactive = no such curve, though single readings can be large or run the other way;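 note: 0% = wells with enzyme and -100% = buffer wells without enzyme; nearly all actives have a fitted effect of over 50% in size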
BLM helicase inh: blocks DNA unwinding by human BLM helicase; P54132; recombinant BLM DNA unwinding, fluorescence dequenching; Potency, µM (highest dose often 56.1 µM), for the others: at the top dose activity change, negative = inhibition, usual class: inhibitors; 350,000 compounds, 0.2% hits; AID 2528;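 note: plate controls were vehicle for no effect and no enzyme for full effect; nearly all actives have a fitted effect of over 35% in size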
APEX1 inh: APE1 (human) endonuclease inhibition. P27695. recombinant APE1, TAMRA/BHQ-2 abasic DNA cleavage fluorescence. Potency, µM (top dose mostly 65.8 µM), without a hit: at the highest dose activity change, negative = inhibition, most hits filed as inhibitors. 350,000 compounds, 0.35% hits. AID 2517;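 note: plate controls were vehicle for no effect and reference inhibitor for full effect; nearly all actives have a fitted effect of over 55% in size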
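APE1 at 0.75 nM preincubated 15 min at room temperature with compound. Reaction then started with 50 nM double-stranded THF-abasic substrate labelled with TAMRA/BHQ-2, and 525/598 nm fluorescence read kinetically. Activity taken as third-minus-first read difference, normalized to DMSO and NSC13755 controls.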
RECQ1 helicase: blocks DNA unwinding by human RECQ1; P46063; RECQ1 DNA unwinding, red fluorescence kinetic read; Potency, µM (highest dose often 57.3 µM), for inactives: top-dose activity, negative = inhibition, actives largely listed as inhibitors; 240,000 compounds, 0.54% hits;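 note: plate controls were vehicle for no effect and no enzyme for full effect; nearly all actives have a fitted effect of over 30% in size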
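50 nM RECQ1T1 preincubated 15 min with compound in Tris pH 8.0 buffer with MgCl2, DTT, Tween-20 and 2.5 ug/ml poly(dI-dC); started with 200 nM TAMRA/BHQ-2 forked duplex and 2 mM ATP. Unwinding read as fluorescence (525/598 nm), two reads 2 h apart.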
Numbers without * were called inactive; i = inactive; ? = inconclusive; . = no result given; ! = not active in a repeat; [ ] = dose if it differs, or a comment. Unless noted, calls come from the whole dose curve; as a rule, active = well fitted curve in the direction sought with a large enough effect; inconclusive = small, poorly fitted or top-dose-only effect, or another doubt; inactive = no such curve, though single readings can be large; an effect the other way counts as inactive or inconclusive. Unless noted, % is set by controls: 0 for no effect and ±100 for the full control effect; potency is the fitted concentration of half-maximal effect.

SMILES	TDP1 block	GCN5L2 inh	KDM4E inh	BLM helicase inh	APEX1 inh	RECQ1 helicase
COc1ccccc1NC(=O)C1=C(C)Nc2c(C(=O)Nc3cccc(C)c3)cnn2C1c1ccccc1C (stereo unspecified)	4.2%	28.2µM*	.	-7.4%	.	.
O=c1[nH]n2c(=O)c3c([nH]c2c1N=Nc1cccc(Cl)c1)CCC3	-2.6%	?	-4.0%	15.8µM*	1.4%	4.8%
Oc1ccc(-c2cn3c(n2)SCC3)cc1	6.6%	-3.2%[0.501 µM]	-2.4%	0.6%	-3.2%	-8.7%
O=C(NC(=S)NNC(=O)c1ccccc1O)c1ccco1	8.1%	-1.9%	7.08µM*	1.5%	-1.3%	0.5%
O=C(C[C@H]1C/C=C\CC[C@@H](Cc2ccc(F)cc2)C(=O)OCCNC1=O)NCCO	1.2%	-1.3%	.	.	10.6µM*	.
CC1=C(C#N)C(=O)N(C2CCS(=O)(=O)C2)C(=O)/C1=C\c1ccco1 (stereo unspecified)	.	?	?	7.08µM*	1.58µM*	3.16µM*
COc1ccc(C(=O)Nc2cccc(/C=C(\CCC(=O)O)c3nc4ccccc4s3)c2)cc1	.	-14.0%	?	-26.0%	?	-19.3%
Cc1cccc(-n2c(O)c(C=Nc3cc(O)ccc3C)c3ccccc3c2=O)n1	-2.6%	-5.9%	-14.4%	-18.6%	-2.7%	-0.6%
O=C(Nc1ccc2c(c1)N(C1CCCC1)C(=O)c1ccccc1S2)c1cccc(F)c1	4.4%	-7.9%	.	-8.3%	.	.
O=C(O)c1cccc(CN2C(=O)SC(Nc3cccc4ccccc34)C2=O)c1 (stereo unspecified)	0.0%	14.1µM*	5.3%	-4.1%	-0.1%	-7.1%
Cc1noc(C)c1-c1ccc2ncnc(NCc3cc(F)cc(F)c3)c2c1	3.8%	.	.	-7.0%	-1.3%	-7.8%
CC[C@H](C)[C@H](N)C(=O)N[C@H]1CCC(=O)NCC(C(=O)N[C@@H](Cc2ccc(O)cc2)C(=O)N[C@@H](CCCNC(=N)N)C(=O)N[C@@H](CC(C)C)C(=O)N[C@@H](CCCNC(=N)N)C(=O)N[C@@H](Cc2ccc(O)cc2)C(N)=O)NC(=O)[C@@H]2CCCN2C(=O)[C@@H](NC(=O)[C@@H](N)[C@@H](C)CC)CCC(=O)NCC(C(=O)N[C@@H](Cc2ccc(O)cc2)C(=O)N[C@@H](CCCNC(=N)N)C(=O)N[C@@H](CC(C)C)C(=O)N[C@@H](CCCNC(=N)N)C(=O)N[C@@H](Cc2ccc(O)cc2)C(N)=O)NC(=O)[C@@H]2CCCN2C1=O (stereo partly specified)	12.1%	43.1%	.	-13.8%	-0.6%	-4.1%
COc1cccc2sc3cc(C#Cc4ccccn4)ccc3c(=O)c12	44.7µM*	-7.7%	.	.	-7.5%	.
CCOC(=O)c1ccc(NC(=S)N2CCSC2c2ccc(OC)cc2)cc1 (stereo unspecified)	5.6%	0.0%	-2.2%	-4.2%	4.7%	-15.8%
CC(C)NC(=S)N/N=C/c1cc(Br)ccc1O	10.5%	-4.6%	25.1µM*	-2.0%	0.6%	-15.1%
FC(F)(F)c1cnc(C(c2ccccn2)c2ncn[nH]2)c(Cl)c1 (stereo unspecified)	2.9%	-6.1%	25.1µM*	1.1%	-2.3%	-5.2%
C=CCN1C(=O)/C(=C/C=C2/N(CC)c3ccc(S(=O)(=O)N(C)C)cc3N2CC)SC1=S	7.2%	-5.4%	2.8%	10µM*	?	3.98µM*
O=C(O)c1cc(F)c(S(=O)(=O)N2CCN(S(=O)(=O)c3ccc4c(c3)OCCO4)CC2)cc1F	-4.4%	.	.	.	.	.
O=C(O)c1ccccc1-c1oc2cc(O)ccc2c(=O)c1Oc1ccccc1	-4.4%	.	?	-1.4%	-1.9%	-0.2%
CC(=O)N[C@@H](CS)C(=O)O	-6.0%	-26.5%	25.1µM*!	-2.3%	7.6%	-4.6%
CCCC/C=C/[C@H](c1ccccc1)[C@H](CO)Cc1ccccc1	-12.7%	.	.	-13.0%	-1.2%	-10.5%
Clc1ccc(-n2cnnn2)cc1	5.2%	1.7%	-4.8%	-3.4%	-2.2%	-4.5%
CCc1cc(C(=O)N=Nc2c(O)[nH]c3ccc([N+](=O)[O-])cc23)c2ccccc2n1	5.7%	-24.9%	-7.7%	17.8µM*	-10.6%	0.5%
CCOC(=O)NC(=O)C(/C=N/c1sccc1C(=O)OC)=C(\C)O	2.7%	-11.6%	?	-1.5%	3.1%	14.1µM*
O=C(Nc1cccc(Cl)c1)c1cc(N=Nc2ccc([N+](=O)[O-])cc2Cl)ccc1O	8.6%	-16.5%	-15.8%	17.8µM*	-2.9%	-5.3%
C[C@H]1O[C@@H](O[C@H]2CC[C@@]3(C)C(CC[C@]4(C)C3C=C[C@]35OC[C@@]6(CCC(C)(C)C[C@H]63)[C@@H](O)C[C@]54C)[C@]2(C)CO)[C@H](O)[C@@H](O[C@@H]2O[C@H](CO)[C@@H](O)[C@H](O)[C@H]2O)[C@H]1O (stereo partly specified)	-9.4%	-4.8%	.	.	21.2µM*	.
COc1ccc2c(c1)CCc1c(C(=O)Nc3c(C)nn(Cc4ccc(C)cc4)c3C)noc1-2	4.5%	-8.8%	.	-0.9%	.	.
O=c1cc(-c2ccsc2)oc2cc(-c3ccc4c(c3)OCO4)ccc12	7.08µM*	0.4%	.	.	12.8%	.

High-throughput results (PubChem BioAssay)
